Screening data as filed in PubChem BioAssay.
Sampled rows, rich in hits. Any-hit rate of the full collection: about 18%.
DT40 TDP1 CPT = qHTS for Inhibitors of human tyrosyl-DNA phosphodiesterase 1 (TDP1): qHTS in cells in presence of CPT; chicken DT40 Tdp1-/-;hTDP1 cells + 20 nM CPT, ATP luminescence, 48 h; Potency, µM (doses to about 46.2 µM), usual class: inhibitors; AID 686979, 2013; 420,000 tested, 12% active; also: nearly all actives have a fitted effect of over 55% in size
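Chicken DT40 Tdp1-/- cells stably complemented with human TDP1 were seeded at 400 cells/well in medium containing 20 nM camptothecin, exposed to pin-transferred compounds, and grown at 37 °C for at least 48 hr. Viability was read as ATP luminescence.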
TDP1 cell noCPT = qHTS for Inhibitors of human tyrosyl-DNA phosphodiesterase 1 (TDP1): qHTS in cells in absence of CPT; DT40 Tdp1-/- hTDP1 cells, no CPT, ATP luminescence, 48 h; Potency, µM (titrated, usually from 46.2 µM), most hits filed as inhibitors; 420,000 tested, 15% active; AID 686978, 2013; also: nearly all actives have a fitted effect of over 55% in size
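Chicken DT40 Tdp1-/- cells complemented with human TDP1, screened without camptothecin (DMSO vehicle only), 400 cells/well. Compounds pin-transferred, cells incubated at 37 °C for at least 48 hr. Growth read as ATP-dependent luminescence (CellTiter-Glo, 30 min at RT).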
IL-1B inflam inh = qHTS for Inhibitors of Inflammasome Signaling: IL-1-beta AlphaLISA Primary Screen; THP-1 LPS/ATP IL-1B secretion, AlphaLISA, 16 h; stronger effect = lower value; activity change, % at 57.5 µM; AID 743279, 2014; 360,000 tested, 4.7% active; in the data active = activity change below about -50%; inconclusive = mostly about -30% to -49%
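Secreted IL-1B measured by AlphaLISA bead assay after 16 h compound exposure of THP-1 cells; compounds (final up to 57.5 uM) added 1 h before LPS (250 ng/mL) and ATP (1.25 mM) stimulation; lower signal means less secretion.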
RORg inh = qHTS for inhibitors of ROR gamma transcriptional activity; 310,000 tested, 5.4% active; Drosophila S2 Gal4-RORgamma UAS-luciferase reporter, 20 h; AID 2551, 2010; Potency, µM (doses to about 53.6 µM), usual class: inhibitors; Nuclear receptor ROR-gamma (Mus musculus), P51450; also: nearly all actives have a fitted effect of over 60% in size
Target sequence (P51450 whole entry, looked up, the tested form may be a part): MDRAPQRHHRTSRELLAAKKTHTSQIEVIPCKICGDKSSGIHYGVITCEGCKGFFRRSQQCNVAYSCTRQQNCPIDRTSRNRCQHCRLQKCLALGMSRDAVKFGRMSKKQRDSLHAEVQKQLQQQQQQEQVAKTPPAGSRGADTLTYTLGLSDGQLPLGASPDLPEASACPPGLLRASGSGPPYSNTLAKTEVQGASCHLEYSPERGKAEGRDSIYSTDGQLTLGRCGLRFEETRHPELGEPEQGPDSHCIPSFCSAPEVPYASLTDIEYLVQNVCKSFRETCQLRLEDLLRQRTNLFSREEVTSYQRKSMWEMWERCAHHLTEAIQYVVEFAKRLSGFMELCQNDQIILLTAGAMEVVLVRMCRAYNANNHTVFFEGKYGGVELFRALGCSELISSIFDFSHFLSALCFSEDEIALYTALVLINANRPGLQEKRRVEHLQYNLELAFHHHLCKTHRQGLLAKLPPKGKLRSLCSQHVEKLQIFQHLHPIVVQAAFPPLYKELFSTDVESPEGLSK
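Stably transfected Drosophila Schneider cells are the test system, with ROR gamma fused to Gal4 and luciferase under UAS control; luminescence is read after 20 hr of 700 uM copper sulfate induction at ambient temperature.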
VP16 counter = VP16 counterscreen qHTS for inhibitors of ROR gamma transcriptional activity; Drosophila S2 Gal4-VP16 UAS-luciferase, luminescence, 20 h; 310,000 tested, 3.5% active; Potency, µM (series often up to 53.6 µM), hits mostly inhibitors; AID 2546, 2010;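 also: Gal4-VP16 expression switched on by copper sulfate through the metallothionein promoter; nearly all actives have a fitted effect of over 50% in size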
LDHA inh = qHTS assay for inhibitors of human lactate dehydrogenase; L-lactate dehydrogenase A chain (Homo sapiens), P00338; purified LDHA, NADH/diaphorase-resazurin fluorescence; stronger effect = lower value; activity change, % (values are at about 110 or 230 µM); 480,000 tested, 0.15% active; AID 1347041, 2019; in the data active = activity change below about -30%; inconclusive = mostly about -25% to -30%
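Remaining NADH was detected by diaphorase (0.133 mg/mL) converting 37 µM resazurin to fluorescent resorufin, read at 0 and 20 minutes. The preceding 5-minute room-temperature reaction used 2 nM LDHA, 0.2 mM sodium pyruvate and 0.06 mM NADH at pH 7.4.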
Numbers stand for hits; n = inactive; u = inconclusive; x = no result shown; [ ] = dose if it differs, or a comment. Unless noted, calls follow the shape of the dose curve; as a rule, active = well fitted curve in the direction sought with a large enough effect; inconclusive = small, poorly fitted or top-dose-only effect, or another doubt; inactive = no such curve, though single readings can be large; an effect the other way counts as inactive or inconclusive.

SMILES | DT40 TDP1 CPT | TDP1 cell noCPT | IL-1B inflam inh | RORg inh | VP16 counter | LDHA inh
O=[N+]([O-])c1cccc(CN2CCN(Cc3ccco3)CC2)c1 | n | n | n | n | n | -43
CCOC(=O)CCCSc1ccc2c(c1)OCCO2 | x | x | x | x | x | n
O=C1c2ccccc2NC(c2csc(-c3cccc(Br)c3)n2)N1C1CC1 (configuration not stated) | x | x | x | x | x | n
COC(=O)c1cc(C#N)c(NCc2ccccc2)nc1C | u | 16.4µM | n | n | n | n
CCNC(=S)Nc1cc(C)ccn1 | n | n | n | 2.5µM | 5.6µM | n
COc1cccc2cc(-c3cc(=O)oc4cc(OCC(=O)C(C)(C)C)ccc34)c(=O)oc12 | x | x | x | x | x | n
CCOC(=O)C1=C(CN2CCN(CC)CC2)NC(=O)NC1c1ccc(Cl)cc1 (configuration not stated) | u | 23µM | x | x | x | n
Cc1ccc2[nH]cc(C=O)c2c1 | x | x | x | x | x | n
CCOc1ccccc1N1CCN(C(=O)NCc2ccc(Cl)cc2)CC1 | n | u | -63.4 | n | n | n
COc1cccc(C2C(C(=O)Nc3ccccc3)=C(C)Nc3nc(-c4ccccc4)nn32)c1OC (configuration not stated) | 16µM | u | x | x | x | n
CC1CCN(S(=O)(=O)c2ccc(NC(=O)C3CC(=O)N(CCc4ccc(F)cc4)C3)cc2)CC1 (configuration not stated) | x | x | x | x | x | n
Cc1ccc(C)c(NC(=O)NCc2ccc3c(c2)CCN3C(=O)c2ccccc2)c1 | 21µM | u | x | x | x | n
COc1cc(C2c3c(-c4ccccc4O)n[nH]c3C(=O)N2CCO)cc(OC)c1OC (configuration not stated) | x | x | x | x | x | n
COCc1cc(C)nc2sc3c(c12)NCN(c1cccc(OC)c1)C3=O | x | x | x | x | x | n
Cc1ccc(Cl)cc1N1CCN(S(=O)(=O)c2cccc(S(=O)(=O)N3CCCC3)c2)CC1 | u | u | n | n | n | n
Cc1ccccc1NC(=S)Nc1ccccc1 | n | n | n | u | u | n
O=C(Nc1nc(-c2ccco2)c(-c2ccco2)s1)C1CC(=O)N(c2ccc3c(c2)OCCO3)C1 (configuration not stated) | 16µM | u | n | n | n | n
Cc1ccc(S(=O)(=O)N(C)CCCC(=O)Nc2ccc(F)cc2)cc1 | 21µM | n | n | n | n | n
COc1ccc(CCC(=O)NCC(O)COCc2ccc(OC)cc2)cc1 (configuration not stated) | x | x | x | x | x | n
COc1cc(OC)cc(C(=O)NCCNc2nc3cc(C)cc(C)c3cc2C#N)c1 | u | 23.1µM | n | n[1.91 µM] | n | n
Nc1nccnc1C(=O)NCc1cn2ccccc2n1 | x | x | x | x | x | n
COc1ccc(S(=O)(=O)N2CCCCCC2)cc1C(=O)N(C)CCOc1ccccc1 | u | 18µM | n | x | x | n
O=C1CCCN1c1cccc(-c2csc(-c3ccccc3)n2)c1 | x | x | x | x | x | n
Clc1ccc(CNCCOc2ccccn2)cc1 | x | x | x | x | x | n
O=C(O)c1ccc(-c2ccc(CNCc3ccccc3)o2)cc1 | x | x | x | x | x | n
COc1ccccc1NC(=O)c1c(-c2ccc(C)cc2)nnc2ccccc12 | 18µM | u | x | x | x | n
CC(=O)C1=CCC(c2ccccc2)N(S(=O)(=O)c2ccccc2)C1 (configuration not stated) | 29µM | 18µM | n | x | x | n
CN(CC(=O)NC(N)=O)C1CCCC1 | x | x | x | x | x | n
